Compound activity from PubChem BioAssay.
Tb PYK inh = blocks Trypanosoma brucei pyruvate kinase; Q57TT1; TbPYK enzyme, Kinase-Glo Plus ATP luminescence, 45 min; Potency, µM (highest dose often 76.8 µM), hits mostly inhibitors; 410,000 compounds, 0.12% hits; further: nearly all actives have a fitted effect of over 50% in size
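Assay buffer: 50 mM TEA pH 7.2, 100 mM KCl, 10 mM MgCl2, 0.05% BSA, 0.01% Tween-20. Pyruvate kinase from T. brucei plus substrate met compound, then ADP (130 uM final). Luminescence was read post 45 min RT.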
Shiga toxin inh = Shiga toxin inhibition. 290,000 compounds, 9.2% hits. Vero cells, Shiga toxin protein synthesis inhibition reporter. AID 2315. inhibition, % at 38.7 µM; in the data active means inhibition mostly above about 28%, no sharp cut-off; inactive means mostly below about 43%
Cycloheximide cs = counter-screen hit for Shiga toxin inhibitors, cycloheximide | cell reporter, cycloheximide protein synthesis inhibition counterscreen | max response, % | 300,000 compounds, 12% hits; in the data active means max response mostly above about 13%, no sharp cut-off; inactive means mostly below about 14%; further: read at 38.3 µM for the half of the compounds with a filed dose
RE007 growth inh = less growth of the S. pombe RE007 Vpr strain; S. pombe RE007 Vpr strain, BacTiter-Glo ATP luminescence, 24 h; Potency, µM (highest dose often 92.2 µM), hits mostly inhibitors; 360,000 compounds, 0.21% hits; AID 651644; active means well fitted falling curve with a large enough effect; inconclusive means small, poorly fitted or top-dose-only effect; inactive means no such curve, though single readings can be large or run the other way; further: nearly all actives have a fitted effect of over 50% in size
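Fission yeast RE007 carrying one integrated HIV-1 vpr copy, seeded at OD 0.01 in PMG+AL medium with 23 nL pinned compound. Grown 24 h at 30 degrees; viability read by BacTiter-Glo luminescence after 5 min.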
LmPK inhibitor = inhibitors of Leishmania mexicana pyruvate kinase; 290,000 compounds, 0.37% hits; Potency, µM (doses to about 57.5 µM), most hits filed as inhibitors; purified LmPK, Kinase-Glo ATP luminescence, 1 h; Q27686
Target sequence (Q27686 whole entry, looked up): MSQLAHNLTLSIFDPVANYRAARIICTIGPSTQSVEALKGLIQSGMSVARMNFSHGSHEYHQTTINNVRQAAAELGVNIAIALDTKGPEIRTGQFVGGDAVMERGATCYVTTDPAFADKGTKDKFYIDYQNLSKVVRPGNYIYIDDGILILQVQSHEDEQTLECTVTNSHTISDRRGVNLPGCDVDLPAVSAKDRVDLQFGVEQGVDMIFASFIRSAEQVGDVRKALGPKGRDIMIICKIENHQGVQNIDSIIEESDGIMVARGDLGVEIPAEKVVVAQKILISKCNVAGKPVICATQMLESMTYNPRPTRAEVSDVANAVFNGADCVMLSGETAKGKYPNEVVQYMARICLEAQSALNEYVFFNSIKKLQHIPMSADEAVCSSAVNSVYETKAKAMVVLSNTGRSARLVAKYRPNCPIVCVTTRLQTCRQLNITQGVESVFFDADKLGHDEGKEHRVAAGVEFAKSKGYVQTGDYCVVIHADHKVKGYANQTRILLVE
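Purified LmPK (0.1 nM) converted ADP (0.1 mM) to ATP with PEP (0.5 mM) in imidazole buffer pH 7.2 with KCl and MgCl2, 1 h at room temperature. ATP was read by Kinase-Glo luminescence; data normalized to uninhibited and no-enzyme controls.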
Giardia FBPA inh = inhibitors of Giardia lamblia fructose-1,6-bisphosphate aldolase; A8B2U2; purified Giardia FBPA; Potency, µM (highest dose often 59.6 µM), hits mostly inhibitors; 290,000 compounds, 0.71% hits; AID 2451; further: nearly all actives have a fitted effect of over 55% in size
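Giardia FBPA (40 nM reagent) was preincubated 10 min at RT with compound (up to 57.5 uM final), then substrate plus GAPDH/TPI/NAD/arsenate coupling system with diaphorase/resazurin was added; resorufin fluorescence (525/598 nm) was read after 20 min.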
Of the large screens only hits and unclear results are named; the others gave an inactive call. This excerpt belongs to a sample that is enriched for hits. Unless noted, the call rests on the fitted dose curve; in most records, active means well fitted curve in the direction sought with a large enough effect; inconclusive means small, poorly fitted or top-dose-only effect, or another doubt; inactive means no such curve, though single readings can be large; an effect the other way counts as inactive or inconclusive.

CCCC(=O)N1CCN(c2ccc(NC(=O)c3ccc(Br)o3)cc2)CC1	none
CC(=O)c1ccc(NC(=O)NNS(=O)(=O)c2ccc([N+](=O)[O-])cc2)cc1	none (no result: Giardia FBPA inh)
CCn1nc(-c2ccccc2)nc2c(=O)n(C)c(=O)nc1-2	Shiga toxin inh 48, Cycloheximide cs 43, RE007 growth inh 25µM, Giardia FBPA inh inconclusive
CCNc1ncc2nc(-c3cccc(C#N)c3)c(=O)n(Cc3cccc(OC)c3)c2n1	none (no result: Tb PYK inh, Shiga toxin inh, Cycloheximide cs, RE007 growth inh, LmPK inhibitor)
CCC(c1nnnn1Cc1ccco1)N(CCc1ccccc1)Cc1cc2cc(C)ccc2[nH]c1=O (configuration not stated)	Giardia FBPA inh inconclusive
CSc1nc(-c2ccccc2)nn1C(=O)c1ccccc1	Cycloheximide cs 14
CC(C)[C@@H](OCc1ccccc1)[C@H](C)/C=N\O[C@@H](C)c1cn([C@H](CO)Cc2ccccc2)nn1	none (no result: Tb PYK inh, Shiga toxin inh, Cycloheximide cs, RE007 growth inh, LmPK inhibitor)
Cn1cnnc1SCC(=O)Nc1ncc([N+](=O)[O-])s1	none (no result: Shiga toxin inh, Cycloheximide cs, LmPK inhibitor, Giardia FBPA inh)
c1ccc(C[C@H]2CNCCN2CC2(c3ccccc3)CC2)cc1	none (no result: Shiga toxin inh, Cycloheximide cs, LmPK inhibitor, Giardia FBPA inh)
Cc1cc(/C=C(/C#N)c2cccc(F)c2)c(C)n1-c1cccnc1	Shiga toxin inh 59, Cycloheximide cs 45
O=C(NNC1CC(=O)N(c2ccc(Br)cc2)C1=O)c1ccco1 (configuration not stated)	none
CC(=O)OCCN1c2ccccc2Sc2cnccc21	none (no result: Shiga toxin inh, Cycloheximide cs, LmPK inhibitor, Giardia FBPA inh)
COc1ccc(CC(=O)Nc2ccccc2C(=O)NCCc2ccccc2)cc1	Shiga toxin inh 48, Cycloheximide cs 30
CS(=O)(=O)N(CC(=O)NCCSCc1ccccc1)c1cc(C(F)(F)F)ccc1Cl	none (no result: Shiga toxin inh, Cycloheximide cs, RE007 growth inh, LmPK inhibitor, Giardia FBPA inh)
Cc1ccc(OCCCSc2ncccn2)cc1C	Shiga toxin inh 74, Cycloheximide cs 44
Clc1cnc(N/N=C/c2cccs2)c(Cl)c1	Shiga toxin inh 128, Cycloheximide cs 36
CCOC(=O)C1CCCN(C2CC(=O)N(c3cccc(C)c3)C2=O)C1 (configuration not stated)	RE007 growth inh 25µM
Cc1ccc(/C=N/NC(=O)c2cc(C)oc2C)cc1	Shiga toxin inh 60, Cycloheximide cs 53, LmPK inhibitor 13µM
Cc1c(OCC(=O)Nc2cccnc2)ccc2c3c(c(=O)oc12)CCC3	Cycloheximide cs 20 (no result: Giardia FBPA inh)
O=C(NCCc1ccc(Cl)cc1)c1ccc2c(c1)N(Cc1cccc(Cl)c1)C(=O)c1ccccc1S2(=O)=O	none (no result: Shiga toxin inh, Cycloheximide cs, RE007 growth inh, LmPK inhibitor, Giardia FBPA inh)
O=C(Nc1ccc2c(c1)oc1ccccc12)c1ccc(Br)o1	none
O=C1c2sc3nc4n(c(=O)c3c2CCC1Br)CCCCC4 (configuration not stated)	Tb PYK inh inconclusive, Shiga toxin inh 53, Cycloheximide cs 31, LmPK inhibitor 28µM, Giardia FBPA inh 20µM
O/N=C/c1ccc(OCc2ccccc2F)c(Cl)c1	Shiga toxin inh 53, Cycloheximide cs 52
Cc1cc(C)n(C2=NS(=O)(=O)c3ccccc32)n1	LmPK inhibitor 13µM
CC1CCC/C(=N/Nc2nc3ccccc3s2)C1 (configuration not stated)	Shiga toxin inh 123, Cycloheximide cs 45
CNC(=O)c1cc2cc(Br)ccc2s1	none
CCC(N=c1cc(-c2ccc(OC)cc2)oc2ccc(C)cc12)C(=O)O (configuration not stated)	Shiga toxin inh 77.4, Cycloheximide cs 82.0
CCN1CCOC(=O)C1CC(=O)Nc1cc(Cl)ccc1OC (configuration not stated)	none (no result: Shiga toxin inh, Cycloheximide cs, RE007 growth inh, LmPK inhibitor, Giardia FBPA inh)
CC(S)C(=O)NCC(=O)O (configuration not stated)	none (no result: RE007 growth inh, LmPK inhibitor)
CC(C)c1nnc(NC(=O)Cc2ccccc2[N+](=O)[O-])s1	Shiga toxin inh active, Cycloheximide cs 12 (no result: RE007 growth inh)
CC(C)(C)c1cc[n+](C2=C([O-])c3ccccc3C(=O)/C2=N\S(=O)(=O)c2ccccc2)cc1	Shiga toxin inh 95, Cycloheximide cs 58, Giardia FBPA inh inconclusive
Cc1nc(-c2ccccc2)sc1-c1ccn[nH]1	Shiga toxin inh 69, Cycloheximide cs 28, RE007 growth inh inconclusive
